The full ranking holds about 18,000 sequences; the median of “log2 normalized intensity” is about 0.39, and the highest 2% start at about 6.6. The list comes from a sample in which the highest values are over-represented; it also holds similar and randomly drawn sequences.
Molecular target: T1, HNF4alpha2 (COS-7 nuclear extract) (Homo sapiens, UniProt P41235 1-474)
T1 sequence: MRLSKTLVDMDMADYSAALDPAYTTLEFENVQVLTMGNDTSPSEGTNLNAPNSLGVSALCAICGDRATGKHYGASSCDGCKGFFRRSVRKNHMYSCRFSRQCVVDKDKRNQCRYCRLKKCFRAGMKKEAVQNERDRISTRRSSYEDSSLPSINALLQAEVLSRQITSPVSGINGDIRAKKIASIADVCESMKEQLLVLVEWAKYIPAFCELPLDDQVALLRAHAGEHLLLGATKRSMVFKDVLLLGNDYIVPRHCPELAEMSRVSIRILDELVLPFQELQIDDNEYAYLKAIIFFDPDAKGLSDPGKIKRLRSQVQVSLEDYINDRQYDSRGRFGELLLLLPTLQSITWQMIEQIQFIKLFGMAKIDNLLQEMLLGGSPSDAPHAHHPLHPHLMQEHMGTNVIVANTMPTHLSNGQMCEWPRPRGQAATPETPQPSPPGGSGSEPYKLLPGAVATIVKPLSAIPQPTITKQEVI
Assay: protein-binding microarray; COS-7 nuclear extract on double-stranded Agilent 4x180k PBM; binding buffer, salt, pH and temperature not given in the material; high values mean tight binding
Conditions: chain copies: 2; label: 3' end of strand 1 on the slide; dsDNA, one strand shown
Outline: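 Nuclear extracts came from COS-7 cells transiently transfected by CaPO4 with a human HNF4α isoform expression vector. They were applied to a custom Agilent SurePrint G3 4x180k array of ~60-nt oligonucleotides, made double-stranded, with ~44,000 test sequences spotted in quadruplicate. Bound HNF4α was imaged at 2-µm resolution on an Agilent G2565CA scanner. Binding signal was taken as background-corrected, normalized gProcessedSignal from Agilent software.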

Row | Sequence | binding signal
1 | CAAGCTTGATCCAGGATCCTTCTTGACCAGGCCTAGGGAGATTAGAGTATCGGTCGA | 0.316 log2 normalized intensity
2 | GAGTTTAGGCATTCTTAGACACAGTCTGAGGCCTAGGGAGATTAGAGTATCGGTCGA | -0.227 log2 normalized intensity
3 | CACCCAGAACTTTGACCGTTTGATTATTTGGCCTAGGGAGATTAGAGTATCGGTCGA | 2.56 log2 normalized intensity
4 | TTGAAAGTTTGGTGGACTTTGGCCGTGAAGGCCTAGGGAGATTAGAGTATCGGTCGA | 6.79 log2 normalized intensity
5 | TTCCCTTGGAATGCCAGATGACCTTTGCCCGCCTAGGGAGATTAGAGTATCGGTCGA | 9.88 log2 normalized intensity
6 | TTGATCCAGGATCCTTCTTGACCAGGCAAGGCCTAGGGAGATTAGAGTATCGGTCGA | -0.434 log2 normalized intensity
7 | TGGGTTCTTGCCCTTTGGTCTGGAACACAGGCCTAGGGAGATTAGAGTATCGGTCGA | 3.31 log2 normalized intensity
8 | CTGATTTAGCTATTTGACCTTCGGCCTCAAGCCTAGGGAGATTAGAGTATCGGTCGA | 8.16 log2 normalized intensity
9 | CTTATCTACTTTAAGATTTGACCCTTGGCCGCCTAGGGAGATTAGAGTATCGGTCGA | 7.08 log2 normalized intensity
10 | TTGACCTTCGAACCCTTGCCATTTACATCAGCCTAGGGAGATTAGAGTATCGGTCGA | 5.38 log2 normalized intensity
11 | TCGGAATGTCTGGGCAAAGGGGAGGTTATCGCCTAGGGAGATTAGAGTATCGGTCGA | 0.29 log2 normalized intensity
12 | ACCCACCCACACCTCCCCTTTGTTTAACTTGCCTAGGGAGATTAGAGTATCGGTCGA | 2.8 log2 normalized intensity
13 | CTGAAGAATTTGGACTTTGCACTAAAAGCCGCCTAGGGAGATTAGAGTATCGGTCGA | 6.95 log2 normalized intensity
14 | CATGTTGAGTGGAATATGAGGTCAGGGTTCGCCTAGGGAGATTAGAGTATCGGTCGA | 2.71 log2 normalized intensity
15 | CACAAGCTGGGTCAACATCAGCCCTCCTAGGCCTAGGGAGATTAGAGTATCGGTCGA | 1.49 log2 normalized intensity
16 | CTCCCTTTGATGCGGTCAGAGTTCATTTGGGCCTAGGGAGATTAGAGTATCGGTCGA | 3.48 log2 normalized intensity
17 | CCCAGGTACGGAGGACAGCCACCCGTGCTTGCCTAGGGAGATTAGAGTATCGGTCGA | -0.928 log2 normalized intensity
18 | TTACATGCCTTATCTGGTTCAAAGGTCATTGCCTAGGGAGATTAGAGTATCGGTCGA | 7.65 log2 normalized intensity
19 | GAACTTTGACCACCTACTGTTTGTGCAGAGGCCTAGGGAGATTAGAGTATCGGTCGA | 4.13 log2 normalized intensity
20 | TCAGCACTGAGAGATTACATTTGACTGAGGGCCTAGGGAGATTAGAGTATCGGTCGA | -0.895 log2 normalized intensity
21 | CCCTAATTACATATTAACCTTTGCCCCAGCGCCTAGGGAGATTAGAGTATCGGTCGA | 6.63 log2 normalized intensity

Row | Sequence | binding signal
22 | TAGCTTTAGCCGGACTTTGTCCTTTGATTTGCCTAGGGAGATTAGAGTATCGGTCGA | 6.43 log2 normalized intensity
23 | TTCCATTGAAGCAGAGTGTCCCATATCACAGCCTAGGGAGATTAGAGTATCGGTCGA | 0.724 log2 normalized intensity
24 | GGGTCATGCTGGTCTCCTTGCCCCACCCCCGCCTAGGGAGATTAGAGTATCGGTCGA | 5.55 log2 normalized intensity
25 | CCTTTTTTGAAGGTTAAAGTCCATTTTTGAGCCTAGGGAGATTAGAGTATCGGTCGA | 6.53 log2 normalized intensity
26 | AGATTCGGTGAGGGATTGTTTAGGTACAAAGCCTAGGGAGATTAGAGTATCGGTCGA | 1.53 log2 normalized intensity
27 | AGTCTGATTCTAGGGCCCATGCCCTTAGCCGCCTAGGGAGATTAGAGTATCGGTCGA | 0.883 log2 normalized intensity
28 | CACACTGCAGCAAAACTTTAGGACTTTGAAGCCTAGGGAGATTAGAGTATCGGTCGA | 3.31 log2 normalized intensity
29 | TTTTAAAATAGATAAGTCCCTAAGAGGAATGCCTAGGGAGATTAGAGTATCGGTCGA | -0.74 log2 normalized intensity
30 | GAAATGGTGGACTTTGTAGCTCAAACAGTCGCCTAGGGAGATTAGAGTATCGGTCGA | 3.13 log2 normalized intensity
31 | CCAGTGAGACCCATTTTGGACTTTGACCTCGCCTAGGGAGATTAGAGTATCGGTCGA | 11.9 log2 normalized intensity
32 | TCTCTGGGTCAAAGGTCATCGCACCGGCAGGCCTAGGGAGATTAGAGTATCGGTCGA | 7.15 log2 normalized intensity
33 | CCTGACCCCCAGTGGAATGTGCCCTTTGACGCCTAGGGAGATTAGAGTATCGGTCGA | 4.95 log2 normalized intensity
34 | GACCTCTGCCCTTCCACCCACTTTATCTTCGCCTAGGGAGATTAGAGTATCGGTCGA | 3.26 log2 normalized intensity
35 | GCCTCTTTATCTCCTCCCCTTGAGACTTTAGCCTAGGGAGATTAGAGTATCGGTCGA | 2.85 log2 normalized intensity
36 | AGCTCGCTCAGCTGGTTGCCCCTTTGACCCGCCTAGGGAGATTAGAGTATCGGTCGA | 7.89 log2 normalized intensity
37 | CTGGACTTTCCTTTGTTGGGAGACTTTTTAGCCTAGGGAGATTAGAGTATCGGTCGA | 1.63 log2 normalized intensity
38 | GATATTTAACCTTTGATCTGTAAGCTCTCTGCCTAGGGAGATTAGAGTATCGGTCGA | 4.61 log2 normalized intensity
39 | CCCTGCAGTCCTCTGCTTATCTGGCCTGCTGCCTAGGGAGATTAGAGTATCGGTCGA | -0.935 log2 normalized intensity
40 | GAGCACTCATTCCTATTCGGTGCTGACCTTGCCTAGGGAGATTAGAGTATCGGTCGA | 3.47 log2 normalized intensity
41 | TGCTCCAGTAAAAGCTCTACCTGACCTCCCGCCTAGGGAGATTAGAGTATCGGTCGA | 2.94 log2 normalized intensity
42 | AGCTGGACTTTGAACTTCATGTGTGGTGCAGCCTAGGGAGATTAGAGTATCGGTCGA | 6.21 log2 normalized intensity

Row | Sequence | binding signal
43 | CCACATTCTGAGACTAAAGAGTACACAAAGGCCTAGGGAGATTAGAGTATCGGTCGA | -0.922 log2 normalized intensity
44 | GCCCCTGGCTGGGCCCTGACCTCAAGTGACGCCTAGGGAGATTAGAGTATCGGTCGA | 1.91 log2 normalized intensity
45 | GCCCCCGCAGACCCAGTCTTAGGGACTAAGGCCTAGGGAGATTAGAGTATCGGTCGA | 3.86 log2 normalized intensity
46 | ATTGGGTCCACACATTCCTAGACCTTTGACGCCTAGGGAGATTAGAGTATCGGTCGA | 3.26 log2 normalized intensity
47 | GGTCCTAAGACTAACCTTTGACCATCCACGGCCTAGGGAGATTAGAGTATCGGTCGA | 5.96 log2 normalized intensity
48 | TCAGATGAGACTTTGGACTTTTGAACTAAGGCCTAGGGAGATTAGAGTATCGGTCGA | 6.42 log2 normalized intensity
49 | AACATGGACTTTGTTGTTTGCCTCTGAAAAGCCTAGGGAGATTAGAGTATCGGTCGA | 2.31 log2 normalized intensity
50 | GCCTTGCTGAGGAATTTGGACTTCAGCCCAGCCTAGGGAGATTAGAGTATCGGTCGA | 6.11 log2 normalized intensity
51 | CTGAATAAAACAAACTCATTTTGATCTTTGGCCTAGGGAGATTAGAGTATCGGTCGA | 2.24 log2 normalized intensity
52 | TGATCCATTCTACCCCTGTGGTTGACCTTTGCCTAGGGAGATTAGAGTATCGGTCGA | 7.8 log2 normalized intensity
53 | AAATCCCCGCCTTTGACACAGGCGACCTTCGCCTAGGGAGATTAGAGTATCGGTCGA | 3.94 log2 normalized intensity
54 | AATTCCCTGCAAGGACAAAGGTCATGTTTTGCCTAGGGAGATTAGAGTATCGGTCGA | 6.26 log2 normalized intensity
55 | ATACAGAATCAATGCCTGATTCCAAAGTCCGCCTAGGGAGATTAGAGTATCGGTCGA | 5.95 log2 normalized intensity
56 | GTCAAGCAATGATCTTCATGAACTTCTGTCGCCTAGGGAGATTAGAGTATCGGTCGA | 1.26 log2 normalized intensity
57 | CCCCTAAAGGAGGCAAGGTCCAAACTTCTCGCCTAGGGAGATTAGAGTATCGGTCGA | 1.7 log2 normalized intensity
58 | GCTCTCCGTGGACTTTGCCCCCTACAGTTTGCCTAGGGAGATTAGAGTATCGGTCGA | 9.73 log2 normalized intensity
59 | CAGTCTAGAATCTGCAGCCCCTTTTGGAATGCCTAGGGAGATTAGAGTATCGGTCGA | 2.02 log2 normalized intensity
60 | TGAGTATCCAAAGGTCAGTGACAAATGTCAGCCTAGGGAGATTAGAGTATCGGTCGA | 3.65 log2 normalized intensity
61 | CAATCCCATGACCTTTGTACTAATGATTTGGCCTAGGGAGATTAGAGTATCGGTCGA | 5.84 log2 normalized intensity
62 | GGGCTGGAACACAAAGAAAGCCAAAGTTCAGCCTAGGGAGATTAGAGTATCGGTCGA | 2.41 log2 normalized intensity
63 | ACACCAGGCCCTCGGCATCATGCCCTTTGGGCCTAGGGAGATTAGAGTATCGGTCGA | 3.91 log2 normalized intensity

— paper PMC10726135, “HNF4α isoforms regulate the circadian balance between carbohydrate and lipid metabolism in the liver”
